Source: PubChem (National Center for Advancing Translational Sciences (NCATS))
Sampled rows, rich in hits. Any-hit rate of the full collection: about 8.3%.
RORgamma inh – qHTS for inhibitors of ROR gamma transcriptional activity; Nuclear receptor ROR-gamma (Mus musculus), P51450; Drosophila S2 Gal4-RORgamma UAS-luciferase reporter, 20 h; Potency, µM (series often up to 53.6 µM), actives largely listed as inhibitors; hit rate 5.4% among 310,000; AID 2551, 2010; also: nearly all actives have a fitted effect of over 60% in size
Target sequence (P51450 whole entry, looked up, the tested form may be a part): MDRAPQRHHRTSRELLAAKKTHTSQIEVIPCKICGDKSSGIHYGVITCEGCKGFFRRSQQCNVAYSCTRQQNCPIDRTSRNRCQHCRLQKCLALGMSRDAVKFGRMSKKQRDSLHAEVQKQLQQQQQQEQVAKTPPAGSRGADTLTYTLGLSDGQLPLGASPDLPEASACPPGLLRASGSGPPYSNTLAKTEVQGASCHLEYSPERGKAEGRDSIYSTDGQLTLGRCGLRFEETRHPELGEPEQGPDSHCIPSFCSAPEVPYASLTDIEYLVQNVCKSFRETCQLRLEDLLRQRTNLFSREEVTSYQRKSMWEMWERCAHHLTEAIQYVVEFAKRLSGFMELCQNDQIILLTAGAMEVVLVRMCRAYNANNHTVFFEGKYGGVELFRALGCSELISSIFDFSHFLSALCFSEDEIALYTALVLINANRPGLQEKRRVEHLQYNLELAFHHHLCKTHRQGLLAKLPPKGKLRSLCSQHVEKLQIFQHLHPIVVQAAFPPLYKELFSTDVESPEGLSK
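ROR gamma transcriptional activity was tracked as Gal4-UAS luciferase output in stably transfected Drosophila Schneider cells, with compound added 1 hr before 700 uM copper sulfate induction and a 20 hr ambient-temperature incubation.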
Gal4-VP16 FLuc – VP16 counterscreen qHTS for inhibitors of ROR gamma transcriptional activity. Potency, µM (top dose mostly 53.6 µM), hits mostly inhibitors. hit rate 3.5% among 310,000. Drosophila S2 Gal4-VP16 UAS-luciferase, luminescence, 20 h;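 also: Gal4-VP16 expression switched on by copper sulfate through the metallothionein promoter; nearly all actives have a fitted effect of over 50% in size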
SW480 rerep – A quantitative high throughput screen for small molecules that induce DNA re-replication in SW480 colon adenocarcinoma cells. SW480 DNA re-replication, Hoechst DNA content imaging, 48 h. Potency, µM (titrated, usually from 46.1 µM), hits mostly activators. hit rate 1.8% among 340,000. AID 624297, 2012; also: nearly all actives have a fitted effect of over 55% in size
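Cells (250 per well) received 23 nL compound or DMSO by pin tool and were kept 48 hr at 37 C, 5% CO2. Nuclei were then stained with Hoechst for 40 min and scanned for DNA content.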
BCR signal inh – qHTS Assay to Find Inhibitors of Chronic Active B-Cell Receptor Signaling | hit rate 0.05% among 340,000 | ABC-DLBCL IkBa-CBG/CBR reporter, luminescence ratio, 4 h | AID 493014, 2011 | Potency, µM (doses to about 46.1 µM), most hits filed as inhibitors; active = well fitted inhibition curve with a large enough effect in the signal ratio, with a control signal flat, not every such curve was filed as active; inconclusive = small, poorly fitted or top-dose-only effect, or effect the other way, or a change in a side signal; the % refers to the signal ratio
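TMD8 ABC-DLBCL cells carrying doxycycline-inducible green luciferase fused to IkappaBalpha plus unfused red luciferase were exposed to compounds (up to 46 uM) for 4 hrs at 37C. Activity came from the overlap-corrected green/red luminescence ratio.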
Giardia killer – Small Molecules that selectively kill Giardia lamblia: qHTS; Giardia lamblia trophozoite viability; activity change, % at 7.66 µM, hits read low; hit rate 0.15% among 340,000; AID 540267, 2011; in the data active = activity change below about -80%; inconclusive = between about -30% and that limit;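 also: parasites exposed to compound for two days anaerobically before the ATP read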
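Compounds were tested on trophozoites seeded at 100 cells/well and held 48 hrs at 37 deg C anaerobically. An ATP-based luminescent kit measured the remaining live cells.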
MCF10A rerep – A quantitative high throughput screen for small molecules that induce DNA re-replication in MCF 10a normal breast cells; hit rate 2.9% among 350,000; MCF 10A DNA re-replication, Hoechst nuclear intensity, 48 h; Potency, µM (doses to about 46.1 µM), usual class: activators; also: nearly all actives have a fitted effect of over 50% in size
Each line names hits and unclear results; the compound was inactive in the other large screens. Unless noted, calls follow the shape of the dose curve; as a rule, active = well fitted curve in the direction sought with a large enough effect; inconclusive = small, poorly fitted or top-dose-only effect, or another doubt; inactive = no such curve, though single readings can be large; an effect the other way counts as inactive or inconclusive.

S=C(NCCc1ccccc1)NCCc1ccccc1	RORgamma inh 7.1µM, Gal4-VP16 FLuc 10µM, BCR signal inh inconclusive
S=c1[nH]nc(-c2ccc(Br)cc2)n1-c1ccc(Br)cc1	RORgamma inh 11µM, Gal4-VP16 FLuc inconclusive
CC(C)NCC(O)Cn1c2c(c3ccccc31)CCc1c-2cnn1-c1ccccc1 (centres undefined)	RORgamma inh inconclusive, Gal4-VP16 FLuc inconclusive, MCF10A rerep 18.4µM
N#Cc1c(N2CCCC2)nc(N)c2c(N)nc(N3CCCC3)cc12	RORgamma inh 8.91µM, SW480 rerep inconclusive, MCF10A rerep inconclusive
Cc1cc(N2CCN(C)CC2)nc2ccc(NC(=S)N3CCN(c4cccc(Cl)c4)CC3)cc12	SW480 rerep 9.2µM, BCR signal inh inconclusive, Giardia killer -81, MCF10A rerep 7.3µM
S=C(NCc1ccccc1)N1CCN(c2ccccc2)CC1	none
Cc1cc(=O)oc2cc(OCc3ccc(C(=O)OCC(=O)N(C)C4CCS(=O)(=O)C4)cc3)ccc12 (centres undefined)	BCR signal inh inconclusive
Cc1cccc(N2CCN(S(=O)(=O)c3ccc(Cl)nc3)CC2C)c1 (centres undefined)	BCR signal inh inconclusive (no result: RORgamma inh, Gal4-VP16 FLuc)
Cc1cc(NC(=O)C(C)Sc2nnc(NCc3ccco3)s2)no1 (centres undefined)	SW480 rerep inconclusive (no result: RORgamma inh, Gal4-VP16 FLuc)
COc1cc(OC)cc(-c2n[nH]c(=S)n2-c2ccc3c(c2)OCCO3)c1	RORgamma inh 0.35µM, MCF10A rerep inconclusive
COc1ccc(NC(=O)c2cc3cc(OC)ccc3oc2=N)cc1	none
Cn1cccc1/C=N/NC(=O)Cc1ccccc1	none
CCOC(=O)C1=C(C)C/C(=N\NC(=O)c2ccccc2O)CC1	RORgamma inh 5µM, Gal4-VP16 FLuc 10µM, SW480 rerep 18µM, BCR signal inh inconclusive
O/C=c1\ccc2cccc3nc(C(F)(F)F)nc1c23	MCF10A rerep 20.6µM
O=C(NN=C1CCN(Cc2ccccc2)CC1)c1cc2ccccc2cc1O	none (no result: SW480 rerep)
Cc1csc(C(C#N)C(=O)c2cc3ccccc3o2)n1 (centres undefined)	RORgamma inh 10µM, BCR signal inh inconclusive, Giardia killer inconclusive
Cc1cc(NCCO)nc(-n2nc(C)cc2C)n1	RORgamma inh 6.3µM, Gal4-VP16 FLuc 20µM
Nc1nn(-c2ccccc2)c(N)c1N=Nc1ccccc1F	SW480 rerep 10.3µM, BCR signal inh inconclusive, MCF10A rerep 8.2µM
CCCOc1ccc(CCc2n[nH]c(=S)n2Cc2ccccc2)cc1	RORgamma inh 2µM, Gal4-VP16 FLuc 1.3µM, MCF10A rerep 21µM
CCOC(=O)c1sc(NC(=O)CNCc2cccnc2)c(C(=O)OCC)c1C	none
Cn1c(CSCc2ccccc2)n[nH]c1=S	RORgamma inh 11µM, Gal4-VP16 FLuc inconclusive
CC(/C=C1\SC(=Nc2cccnc2)NC1=O)=C\c1ccccc1	MCF10A rerep 1.6µM
CCCCn1c(CCn2nc(C)c(Br)c2C)n[nH]c1=S	RORgamma inh 11µM, Gal4-VP16 FLuc inconclusive
